About 13,000 (27%) of roughly 48,000 compounds showed an effect of 50% or more. The list shows a part of the results.
tested on: Wolbachia pipientis; assay: Anti-Wolbachia Cell-Based Screen; type: functional; parameters: scale not given: in the data most compounds retested in dose-response had high values; conditions: 5 µM

Structure (SMILES) | Percent Effect
O=C(NCc1ccc(Cl)cc1)[C@@H]1Cc2[nH]cnc2CN1CC1CC1 | 10.78%
CCN1C(=O)C2(CCOCC2)c2cc(NC(=O)c3cnccn3)ccc21 | -0.09306%
COc1cccc(-c2noc(C3CCN(Cc4ccc(C)cc4)C3)n2)c1.Cl (centres undefined) | 91%
CSc1nc(N)cc(N2C[C@@H]3CC[C@H](C2)N(Cc2cscn2)C3=O)n1 | 0.1745%
Cc1cc2n(n1)CC(CNC1CCN(C(=O)c3ccco3)CC1)CN2 (centres undefined) | 7.634%
O=C(O)C(F)(F)F.c1csc(CN2C[C@H](OCC3CCOCC3)[C@H]3COC[C@H]32)n1 | 78.63%
Cc1cn2c(CN(C)C(=O)c3nccnc3N)c(C)nc2s1 | -5.585%
Cc1n[nH]c(C2CN(CCCOc3ccc(F)cc3)CCO2)n1 (centres undefined) | -9.596%
COc1ccc(-c2ccoc2)cc1CNC1CCCC1 | 10.39%
CCOCCCNC(=O)Cc1cccs1 | 73.09%
N#Cc1cccnc1OC1CCN(C(=O)NCc2ccccc2)CC1 | 7.798%
CCc1cc(NCCCC2CCOC2)n2nccc2n1 (centres undefined) | -1.009%
CC(C)NC(=O)CSc1nc2c(cnn2CCO)c(=O)[nH]1 | 147.9%
Cc1cccc(CN2C[C@@H]3CN(C(=O)NC(C)C)C[C@@H]3C2=O)c1 | 0.03785%
CCc1c(C)nc(C2CCCN2C(=O)c2cc(C)no2)nc1O (centres undefined) | 101.8%
CC(=O)N1CCOC2(CCCN(Cc3ccc(Cl)c(C(F)(F)F)c3)C2)C1 (centres undefined) | -8.143%
COCCC1(C(=O)O)CCCN(CCc2ccccc2)C1 (centres undefined) | -4.304%
O=C(O)C(F)(F)F.c1ccc(N2CCC3(CCCN(c4ncccn4)C3)C2)nc1 (centres undefined) | 93.44%
CCCc1n[nH]c(C2CN(C(=O)c3ccnc(C4CC4)n3)CCO2)n1 (centres undefined) | 146%
CCn1cnnc1CNC(=O)CCC(=O)c1ccc2c(c1)OCCO2 | 5.212%
CC(=O)NCc1cccc(-n2ccnc2-c2cccc(C(=O)O)c2)c1 | -20.57%
Cc1csc(CN2CCC[C@]3(C[C@@H](OCC4CC4)CO3)C2)n1.O=C(O)C(F)(F)F | 105.3%
OC[C@@H]1CCCN1c1ccc(-c2nc(CCc3ccccc3)no2)cn1 | 1.286%
Cc1ccc2c(c1)c(CNC(=O)C1CC(=O)N(CCN(C)C)C1)nn2C (centres undefined) | 14.04%
COc1ccc2c(c1)c(-c1nc(N(C)C)ncc1CN)cn2C | 69.63%

Structure (SMILES) | Percent Effect
CCN(c1ccc(C(=O)NCc2ccnc(C)n2)cc1)C(C)C | -16.63%
O=C(NCCNc1ncccn1)NCCSC(F)(F)F | -9.16%
Cn1nccc1C(=O)N1CCCC2(CCN(c3ccsc3)C2=O)C1 (centres undefined) | 54.5%
CNC(=O)NC(=O)CCSc1ccccc1Cl | -6.595%
Nc1cc2c(nn1)CCN(C(=O)c1csc(-c3cccs3)n1)C2 | -8.113%
Cc1ccc(C2(C(=O)N3CCC(n4cc(C(C)O)nn4)CC3)CC2)cc1 (centres undefined) | -9.43%
O=C1CC(NCc2cnc(C3CCCCC3)nc2)CN1c1ccccc1 (centres undefined) | -13.32%
CCC(O)CNc1ccc(-c2nc(CC(C)C)no2)cn1 (centres undefined) | -5.208%
O=C(C1CCCC1)N1CCN(Cc2nc(-c3ccco3)no2)CC1 | 3.823%
O=C(COc1ccc2c(c1)CCC2)NS(=O)(=O)c1cncc(Br)c1 | -16.45%
CCc1ccc(OCC(O)CN2CCC(O)CC2)cc1 (centres undefined) | 11.05%
CC1COCCN1Cc1noc(C(C)(C)C)n1 (centres undefined) | 91.93%
Cc1cc(CN2CCC(CNC(=O)Cc3ccc(F)cc3)C2)[nH]n1 (centres undefined) | 4.609%
CC(C)CNC(=O)c1cc2c(s1)CCN2S(C)(=O)=O | 101.5%
O=C(N1CCCC1)N1CCC(Nc2ccncn2)CC1 | 4.287%
CC(C)S(=O)(=O)NC(=O)CC(c1ccccc1)C(F)(F)F (centres undefined) | 0.6807%
CS(=O)(=O)c1snnc1C1CCN(Cc2ccncc2)CC1 | -7.486%
Cc1ccsc1CN(C)Cc1ncccc1C(=O)O | 8.285%
O=C(NS(=O)(=O)c1cnn(-c2ccccc2F)c1)c1ccco1 | -14.51%
CCC(C)NC(=O)Nc1ccc(CN2CCOC2=O)cc1 (centres undefined) | 17.46%
CC(C)=CCCC(C)CN1CCC(n2cc(CO)nn2)CC1 (centres undefined) | -18.32%
Cc1nc(C)n(CC2CCCN2Cc2cn3ccsc3n2)n1 (centres undefined) | 1.786%
CCS(=O)(=O)CC(=O)Nc1cccc2c1CN(CC(C)C)C2 | -13.69%
CC1CCN(CCCNS(=O)(=O)c2cccc(F)c2)CC1.Cl | 5.28%
CC(C)CCc1nc(CNCC2CN(C)CCO2)cs1 (centres undefined) | 94.45%

Structure (SMILES) | Percent Effect
CC(C)(C)c1nnc(NCC(=O)N2CCc3sccc3C2)s1 | 0.7468%
CN(C)C(=O)c1cc(-c2ccncc2)[nH]n1 | 116.7%
CCC(CNc1ncnc2oc(C)nc12)Cc1ccccc1 (centres undefined) | -28.36%
CCOc1ccc(C2CC(=O)NCc3nc(N)sc32)cc1CO (centres undefined) | 4.923%
CCCN(Cc1ccc(C#N)cc1)Cc1nnsc1Cl | 8.987%
CC(=O)N1CCCC2(CN(Cc3ccccc3C(F)(F)F)CCO2)C1 (centres undefined) | -3.341%
C=C(C)CN(CC)Cc1nc(C)no1 | 10.24%
CC(C)(CNC(=O)NCCOc1cccc(F)c1)C(N)=O | -10.47%
COc1ccc(C)cc1CN1CCN(Cc2nccn2C)C(C)C1 (centres undefined) | -12.47%
Cc1cnn(CC2CCCCN2C(=O)c2cccc(C(N)=O)c2)c1 (centres undefined) | 110.6%
CC(C)(C)n1ncc2c(=O)[nH]c(N3CCN(CCO)CC3)nc21 | 1.466%
Cc1ccc(S(=O)(=O)NC(=O)C2(c3ccc(F)cc3)CCC2)c(C)c1 | 80.83%
COC(=O)c1cccc(S(=O)(=O)NC(=O)CC2CCCC2)c1 | 1.549%
CC(NC(=O)N1CCC2(C1)OCCO2)c1ccc(F)cc1Cl (centres undefined) | -14.1%
CCn1cc(NC(=O)CN2C(=O)CC(C)(C)c3ccccc32)cn1 | 116.8%
C=C(C)CN(c1cn[nH]c1)S(=O)(=O)c1cccc(C#N)c1 | -12.41%
CC(C)c1nsc(N2CCn3c(nnc3-c3ccccc3)C2)n1 | -7.754%
Cc1ccnc(C2(C)CCCN2S(=O)(=O)c2cccnc2)n1 (centres undefined) | 132.4%
Cc1cnn(CC2CN(Cc3nnc(-c4occc4C)o3)CCO2)c1 (centres undefined) | -2.933%
CN(C)Cc1nc(C(C)(C)NC(=O)c2ccnn2C)no1 | 0.5486%
CC1CCN(S(=O)(=O)NCc2ccccc2Cn2cccn2)CC1 | 110.3%
CC(C)C1=NOC(c2nc(Cc3ccccc3)no2)C1 (centres undefined) | -12.61%
CN(CCCC#N)C1CCCN(Cc2noc(C3CC3)n2)C1 (centres undefined) | -8.895%
COc1cccc(CN(C)C(C)c2ccco2)c1OCCn1ccnc1 (centres undefined) | -0.9941%
